Each structure is given as a SMILES string. Where “and” joins values, the source holds several entries; their conditions need not be identical. Equal values may be shown once. Records with an inconclusive call do not appear. Calls of active or inactive are those of the source. Unless noted, calls come from the whole dose curve; as a rule, active = well fitted curve in the direction sought with a large enough effect; inconclusive = small, poorly fitted or top-dose-only effect, or another doubt; inactive = no such curve, though single readings can be large; an effect the other way counts as inactive or inconclusive.

Assay [1] is described as follows: Cell Viability - SH-SY5Y (AID 544).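 Note: cells exposed to compound for 40 hours; 0% = DMSO alone and -100% = 100 µM tamoxifen; nearly all actives have a fitted effect of over 55% in size.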 As to conditions: SH-SY5Y neuroblastoma cell viability; viability change, negative = cytotoxic: at 92.2 µM (top of the series). Summed up: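 SH-SY5Y human neuroblastoma cells (1500/well) incubated 5 h, then compound-treated 40 h at 37 °C in complete medium. Viability read as intracellular ATP by CellTiter-Glo luminescence after 20 min; AC50 from Hill-equation fits of qHTS concentration-response.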

Assay [2] can be described thus: Cellular Toxicity (caspase-3) Hek293 (AID 664).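 Note: cells exposed to compound for 16 h at 37 °C before readout.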 The method in brief: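 HEK293 cells in complete medium treated 16 h at 37 °C, then Caspase-Glo 3/7 luminescence read after 20 min at room temperature. Normalized to DMSO and 100 uM tamoxifen; AC50 from Hill fit of concentration-response.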
The nature of assay [3]: MultiTox-Fluor Cytotoxicity Assay - LYMP1-001 - Dead Cells (AID 946). Note: potency is the fitted concentration of half-maximal effect. The method in brief: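 AC50 from Hill fit of concentration-response; data normalized to DMSO (basal) and 15 uM tetraoctylammonium bromide (100%). LYMP1-001 lymphoblastoid cells, 2500/well, 16 hr compound at 37 C; dead-cell protease fluorescence, Ex/Em 485/520.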
Assay [4] is described as follows: Cell Viability - LYMP1-003 - Assay at 40 hr (AID 964). Note: nearly all actives have a fitted effect of over 60% in size. Note: potency is the fitted concentration of half-maximal effect. Summed up: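 LYMP1-003 human lymphoblastoid cells, 2500/well, preincubated 5 h at 37 C, then treated with compound for 40 h at 37 C. Intracellular ATP read by CellTiter-Glo luminescence after 30 min at room temperature; AC50 from Hill-equation fits.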
Assay [5] can be described thus: Cell Viability - LYMP2-009 (AID 968).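 Note: 0% = DMSO alone and the full-kill end = tetraoctylammonium bromide at 92 µM; nearly all actives have a fitted effect of over 55% in size.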
Assay [6] can be described thus: Cell Viability - LYMP2-011 (AID 969).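 For viability change, negative = cytotoxic: 0% = DMSO only and full inhibition = 92 µM tetraoctylammonium bromide.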 Note: nearly all actives have a fitted effect of over 60% in size. Note: potency is the fitted concentration of half-maximal effect. Summed up: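 2500 cells/well in complete medium, compound-treated 24 h at 37 C. Viability read as intracellular ATP by CellTiter-Glo luminescence after 30 min at room temperature. AC50 from Hill fits of qHTS concentration-response data.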
The nature of assay [7]: Cell Viability - LYMP2-015 (AID 971). Note: nearly all actives have a fitted effect of over 55% in size. Note: potency is the fitted concentration of half-maximal effect. The method in brief: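 LYMP2-015 human lymphoblastoid cells (2500/well) in complete medium, compound-treated 24 h at 37 C; viability read as cellular ATP by CellTiter-Glo luminescence after 30 min at room temperature. AC50 from Hill-equation fits of qHTS concentration-response data.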
A short description of assay [8]: Cell Viability - LYMP2-019 (AID 973).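 Note: 0% = DMSO alone and full effect = 92 µM tetraoctylammonium bromide; nearly all actives have a fitted effect of over 55% in size.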 The method in brief:
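Human lymphoblastoid LYMP2-019 cells (2500/well) preincubated 5 h at 37 C, then treated 24 h at 37 C in complete medium. Viability by CellTiter-Glo ATP luminescence after 30 min at room temperature; AC50 from Hill fits.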

Assay [9] is described as follows: Cell Viability - LYMP2-023 (AID 975). Note: nearly all actives have a fitted effect of over 55% in size. Note: potency is the fitted concentration of half-maximal effect. The method in brief:
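LYMP2-023 human lymphoblastoid cells, 2500/well, preincubated 5 hr at 37 C, then compound-treated 24 hr at 37 C in complete medium. CellTiter-Glo luminescence (ATP) after 30 min at room temperature; AC50 from Hill-equation fits; tetraoctylammonium bromide positive control.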

Assay [10] is described as follows: Cell Viability - LYMP2-006 (AID 978). Note: nearly all actives have a fitted effect of over 60% in size. Note: potency is the fitted concentration of half-maximal effect. The method in brief:
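Concentration-dependent loss of intracellular ATP in a human lymphoblastoid line after 24 hr treatment at 37 C was measured by CellTiter-Glo luminescence, with AC50 values obtained from standard Hill-equation modelling.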

Assay [11] in a line: Cell Viability - LYMP2-012 (AID 982). Note: potency is the fitted concentration of half-maximal effect.
Assay [12] can be described thus: Cell Viability - LYMP2-020 (AID 986). Note: nearly all actives have a fitted effect of over 55% in size. Note: potency is the fitted concentration of half-maximal effect. Summed up:
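Human lymphoblastoid LYMP2-020 cells (2500/well) preincubated 5 h at 37 C, then treated 24 h at 37 C. Viability measured as intracellular ATP by CellTiter-Glo luminescence after 30 min at room temperature; AC50 from Hill fits.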

Assay [13] in a line: Cell Viability - LYMP2-026 (AID 989). Note: nearly all actives have a fitted effect of over 50% in size. Note: potency is the fitted concentration of half-maximal effect. The method in brief: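 Human lymphoblastoid LYMP2-026 cells, 2500/well, exposed to compound 24 h at 37 C in complete medium. Viability as intracellular ATP by CellTiter-Glo luminescence; AC50 from Hill fits of qHTS concentration-response.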
Assay [14] is described as follows: Cell Viability - LYMP1-002 - Assay at 40 hr (AID 994).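 For viability change, negative = cytotoxic: 0% = DMSO only and full inhibition = 92 µM tetraoctylammonium bromide.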 Note: nearly all actives have a fitted effect of over 60% in size. Note: potency is the fitted concentration of half-maximal effect. The method in brief: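 LYMP1-002 human lymphoblastoid cells (2500/well, complete medium) were treated with compounds for 40 hr at 37 C. Intracellular ATP was measured by CellTiter-Glo luminescence, and AC50 values came from Hill-equation fits of concentration-response data; tetraoctylammonium bromide was the positive control.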

The target in assay [15] is Estrogen receptor (Homo sapiens) (UniProt P03372). Put plainly: qHTS assay for small molecule antagonists of estrogen receptor alpha signaling (AID 588513; active = well fitted curve in the direction sought with a large enough effect in the signal ratio, with a control signal flat, not every such curve was filed as active; the % refers to the signal ratio; note: % is set by controls: 0 for no effect and ±100 for the full control effect). The method in brief: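 Cells were plated at 5000/well and incubated 4 h at 37 C. Compounds were added as 1:2 dilution series, duplicates. 17-beta-estradiol (0.5nM final) was added for 18 h before CCF4 detection.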
Sequence of Estrogen receptor (Homo sapiens) (P03372 whole entry, looked up): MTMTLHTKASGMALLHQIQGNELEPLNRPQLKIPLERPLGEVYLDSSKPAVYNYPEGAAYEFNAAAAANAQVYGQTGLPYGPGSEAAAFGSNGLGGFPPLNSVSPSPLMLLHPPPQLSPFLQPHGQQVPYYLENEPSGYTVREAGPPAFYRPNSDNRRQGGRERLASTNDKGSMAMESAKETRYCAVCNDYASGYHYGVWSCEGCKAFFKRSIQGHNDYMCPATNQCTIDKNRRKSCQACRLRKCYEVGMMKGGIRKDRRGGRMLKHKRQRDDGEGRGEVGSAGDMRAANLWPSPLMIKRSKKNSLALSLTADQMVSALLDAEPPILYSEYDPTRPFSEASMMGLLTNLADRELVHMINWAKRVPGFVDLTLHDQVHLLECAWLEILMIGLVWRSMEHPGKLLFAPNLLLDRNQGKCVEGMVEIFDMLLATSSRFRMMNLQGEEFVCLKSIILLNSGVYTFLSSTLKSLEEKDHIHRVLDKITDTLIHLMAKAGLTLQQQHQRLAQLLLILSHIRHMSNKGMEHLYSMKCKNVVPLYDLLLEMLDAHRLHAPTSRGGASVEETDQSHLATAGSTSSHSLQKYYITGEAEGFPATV

The target in assay [16] is Peroxisome proliferator-activated receptor delta (Homo sapiens) (UniProt Q03181). Put plainly: qHTS assay for small molecule agonists of peroxisome proliferator-activated receptor delta signaling (AID 588534; calls by dose curve;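 note: 0% = DMSO basal wells and 100% = positive control agonist at 10 µM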). Summed up:
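Cells carrying a PPAR-delta beta-lactamase reporter were treated with compounds for 18 h at 37 °C in agonist mode. CCF4 fluorescence was read after 2 h; EC50 and efficacy from Hill fits.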

Assay [17] addresses Vitamin D3 receptor (Homo sapiens) (UniProt P11473). In words: qHTS assay for small molecule agonists of vitamin D receptor signaling (AID 588543; calls by dose curve;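 note: 0% = DMSO basal and 100% = reference agonist control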). The method in brief: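 qHTS in agonist mode: compound titrations stimulate a VDR-driven β-lactamase reporter in HEK293T cells over 16 h at 37 °C. Response normalized to 50 nM 1α,25-dihydroxyvitamin D3 = 100%, DMSO = 0%; Hill fitting gives EC50 and maximal response.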
On the technique in general: qHTS replaces the single test concentration by a dilution series.

Assay [18] can be described thus: qHTS assay for small molecule agonists of retinoid X receptor alpha signaling (AID 588544). As to conditions: HEK293T RXRa-UAS-bla, beta-lactamase reporter, 18 h; 530 nm emission.
Assay [19] addresses Nuclear receptor subfamily 1 group I member 2 (Rattus norvegicus) (UniProt Q9R1A7). In words: qHTS assay for small molecule activators of the rat pregnane X receptor (rPXR) signaling pathway (AID 651751; call rule not given here; note: 0% is about no effect). As to conditions: rPXR reporter cells, luciferase (One-Glo), 24 h.

Sequence of Nuclear receptor subfamily 1 group I member 2 (Rattus norvegicus) (Q9R1A7 whole entry, looked up): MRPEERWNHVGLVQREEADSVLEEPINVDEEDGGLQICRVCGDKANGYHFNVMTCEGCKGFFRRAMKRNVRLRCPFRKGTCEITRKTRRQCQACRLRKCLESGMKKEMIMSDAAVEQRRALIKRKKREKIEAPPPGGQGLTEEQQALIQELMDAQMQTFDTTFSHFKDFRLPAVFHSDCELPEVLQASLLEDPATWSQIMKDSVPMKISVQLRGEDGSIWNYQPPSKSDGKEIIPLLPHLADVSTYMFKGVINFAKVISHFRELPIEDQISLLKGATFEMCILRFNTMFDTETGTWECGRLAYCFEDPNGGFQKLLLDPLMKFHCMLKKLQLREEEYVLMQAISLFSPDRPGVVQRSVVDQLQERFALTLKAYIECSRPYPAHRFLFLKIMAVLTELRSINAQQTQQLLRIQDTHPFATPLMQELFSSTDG
Sequence of Peroxisome proliferator-activated receptor delta (Homo sapiens) (Q03181 whole entry, looked up): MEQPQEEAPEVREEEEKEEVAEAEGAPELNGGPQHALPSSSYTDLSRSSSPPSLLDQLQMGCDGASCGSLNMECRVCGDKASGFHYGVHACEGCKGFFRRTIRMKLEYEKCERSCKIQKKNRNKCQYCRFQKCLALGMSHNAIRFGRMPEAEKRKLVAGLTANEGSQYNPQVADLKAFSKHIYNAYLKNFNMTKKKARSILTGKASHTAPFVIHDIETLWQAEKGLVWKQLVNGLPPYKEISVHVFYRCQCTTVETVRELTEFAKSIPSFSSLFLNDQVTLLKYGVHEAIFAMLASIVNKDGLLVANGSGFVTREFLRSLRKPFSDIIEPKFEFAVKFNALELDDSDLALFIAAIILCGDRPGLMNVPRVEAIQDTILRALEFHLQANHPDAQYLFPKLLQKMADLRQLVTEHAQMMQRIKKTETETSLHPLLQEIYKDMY
Sequence of Vitamin D3 receptor (Homo sapiens) (P11473 whole entry, looked up): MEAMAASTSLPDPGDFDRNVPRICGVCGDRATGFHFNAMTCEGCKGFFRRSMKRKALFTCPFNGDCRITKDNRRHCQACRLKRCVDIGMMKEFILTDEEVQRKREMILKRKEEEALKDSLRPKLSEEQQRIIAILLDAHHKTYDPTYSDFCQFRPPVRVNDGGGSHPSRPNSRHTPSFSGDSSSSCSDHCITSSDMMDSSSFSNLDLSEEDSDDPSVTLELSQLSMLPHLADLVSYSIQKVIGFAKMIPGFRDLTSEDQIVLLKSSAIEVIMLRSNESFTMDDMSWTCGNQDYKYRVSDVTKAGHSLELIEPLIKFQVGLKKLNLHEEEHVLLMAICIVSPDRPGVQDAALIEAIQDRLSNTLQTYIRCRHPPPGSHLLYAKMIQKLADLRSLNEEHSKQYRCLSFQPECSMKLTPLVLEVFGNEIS

On to `ClC(Cl)=C(c1ccc(Cl)cc1)c1ccc(Cl)cc1`, for which the Potency result in assay [1], in [3], in assay [4], in [5], in [6] and in [7] was “inactive” in each case. For the same compound, the Potency entry in assay [8], in assay [9], in assay [10], in assay [11], in assay [12] and in assay [13] was “inactive” in each case. Further, the Potency entry in assay [14] and in [15] was “inactive” in each case. In addition, the result in assay [2], in assay [16] and in [17] was inactive. Moreover, the max response is 8.46% in assay [18]; 1.57% (inactive) and 5.61% (inactive) and 0.401% (inactive) in assay [19].
For `C=CCc1ccc(OC)cc1`, the Potency entry in assay [1], in assay [3], in [4], in assay [5], in assay [6] and in assay [7] was “inactive” each time. Also, the Potency result in assay [8], in [9], in assay [10], in [11], in [12] and in assay [13] was “inactive” each time. The Potency entry in [14] is “inactive”. Also, the result in [2] and in [16] was inactive. The max response was -5.04% in assay [18] and 0.607% (inactive) in assay [19].
In the case of `COP(=S)(OC)Oc1ccc([N+](=O)[O-])cc1`, the Potency entry in assay [1], in assay [3], in assay [4], in [5], in assay [6] and in assay [7] was “inactive” throughout. Also, the Potency entry in assay [8], in [9], in assay [10], in [11], in assay [12] and in [13] was “inactive” in each case. The Potency result in [14] and in assay [15] was “inactive” each time. The compound was called inactive in assay [2], in assay [16] and in [17]. The max response in assay [18] was -22.5% and 4.79%; in [19] it was 8.93% (inactive) and 0.334% (inactive).
For the compound `CNC(=O)O/N=C/C(C)(C)SC`, the Potency entry in [1], in assay [3], in assay [4], in assay [6], in assay [7] and in [8] was “inactive” in each case. Besides, the Potency entry in assay [9], in [10], in [11], in assay [13], in assay [14] and in assay [15] was “inactive” each time. Further, the call in [2] and in assay [16] was inactive. Moreover, in [18], the max response was -12.4% and 19.1% and 1.84%.
As for `CCOCN(C(=O)CCl)c1c(C)cccc1CC`, the outcome in assay [2] and in assay [17] was inactive. Moreover, the Potency in assay [4], in assay [6] and in [10] was 50.1 µM (active) throughout. In assay [19], the max response is -4.5% (inactive) and -5.56% (inactive).
As for `O=C(O)COc1ccc(Cl)cc1Cl`, the Potency result in [1], in assay [3], in assay [4], in assay [5], in assay [6] and in [7] was “inactive” throughout. The Potency result in assay [8], in assay [9], in [10], in assay [11], in [12] and in [13] was “inactive” throughout. Also, the Potency entry in assay [14] was “inactive”. The compound was classed as inactive in [2] and in assay [17]. Also, the max response in assay [18] was 29.1%; in [19], -0.13% (inactive) [middle of 4 runs].
Consider `ClC1=C(Cl)C2(Cl)C3C4CC(C5OC45)C3C1(Cl)C2(Cl)Cl` (stereo not drawn), for which the Potency entry in assay [1] and in assay [15] was “inactive” each time. Also, the result in assay [2], in [16] and in assay [17] was inactive. For the same compound, the Potency was 31.6 µM (active) in assay [3]; 10 µM (active) in assay [4]; 39.8 µM (active) in assay [6]; 39.8 µM (active) in [7]; 39.8 µM (active) in assay [9]; 31.6 µM (active) in assay [10]. The Potency was 39.8 µM (active) in [11], 31.6 µM (active) in assay [12], 39.8 µM (active) in [13] and 12.6 µM (active) in [14].

(Values after PubChem BioAssay (NCATS).)
